Shown is part of a subset that was picked to be rich in hits.
KDM5B inh: KDM5B demethylase inhibition | KDM5B demethylase, FDH-coupled NADH fluorescence (FDH is formaldehyde dehydrogenase) | AID 1347165 | 220,000 tested, 2.6% active | Potency, µM (series often up to 57.7 µM), actives largely listed as inhibitors; active means well fitted inhibition curve with a large enough effect; further: nearly all actives have a fitted effect of over 70% in size
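Compound dilutions met 200 nM (final) KDM5BΔAP for 10 min at room temperature before substrate addition. The substrate mix held 12.5 µM H3K4me3 with cofactors 25 µM α-ketoglutarate and 50 µM Fe²⁺. NADH signal gain over 30 min defined activity.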
Large screens that a line does not name were inactive.

CN(C)CCNC(=O)C1(C)CN(Cc2ccccc2)Cc2ccc(N3CCOCC3)nc21 (centres undefined)	KDM5B inh 35.5µM
CN1CCCN(S(=O)(=O)c2cccc(C#N)c2)CC1	none
Cc1cc(-c2nc(-c3ccc4c(c3)OCO4)no2)n[nH]1	none
Cc1ccc(NC(=O)COCC(=O)N(c2ccccc2)c2ccccc2)cc1	none
Cc1cc(C(=O)NC2CCNCC2)c2c(C3CCNC3)noc2n1 (centres undefined)	none
Clc1ccccc1C1Cn2nnc(-c3noc(C4(c5ccccc5)CC4)n3)c2CO1 (centres undefined)	none
CCCCN(C1CCS(=O)(=O)C1)S(=O)(=O)c1ccc(OC)cc1 (centres undefined)	none
CCOc1ccc(Nc2cc(C(=O)N3CCOCC3)c3ccccc3n2)cc1	none
Cc1ccc(C(=O)N2CC[C@H](CO)[C@H](N(C)C)C2)s1	none
COc1ccc(-c2cc3c(cn2)CN(Cc2cccnc2)CCN3)cc1F	KDM5B inh 35.5µM
C=CC(=O)NC(=O)NCc1ccccc1	none
O=C(NC1CCN(c2nc3ncccc3o2)CC1)C1CCCC1	KDM5B inh 35µM
COc1ccccc1C(=O)N1CCC(n2cc(-c3nc(C(C)C)no3)nn2)CC1	none
Cc1noc(C)c1-c1cc2c(cc(C)n2C)c(-c2ccc(CO)cc2)n1	none
O=C(c1ccc(F)cc1)N1C[C@@H](CO)[C@H](c2nc(C3CC3)no2)C1	none
O=C(NCc1cccs1)c1cc(-c2cccc(C(F)(F)F)c2)c2nncn2n1	KDM5B inh 50.1µM
O=S(=O)(c1ccc(F)cc1)N1CCC(Oc2ccc(-n3cnnn3)cc2)CC1	none
CC(C)(C)c1ccc(C(=O)NCc2cc(=O)n3nc(-c4ccccc4)sc3n2)cc1	none
Cc1ccccc1NS(=O)(=O)c1ccc(C(=O)NCc2cccnc2)cc1	none
CC(=O)NC(CC(=O)O)c1ccc([N+](=O)[O-])cc1 (centres undefined)	none
O=C(Cn1c(-c2cccs2)cc2ccccc21)N1CCN(c2ccc(Cl)cc2)CC1	none
COc1ccc(-c2noc(-c3nc(-c4cccnc4)no3)n2)cc1	KDM5B inh 35µM
Cc1ccc(C(C)NC(=O)c2cn(CCN3CCNCC3)nn2)cn1 (centres undefined)	none
C[C@H](O)c1onc(-c2ccc(F)cc2)c1C(=O)NC1CCC1	none
CCc1cccc2c(C3=CCN(C(=O)c4ccccc4)CC3)c[nH]c12	none
Cc1cc(-c2cc3c(cn2)CN(Cc2c[nH]c4ccccc24)CCN3)ccn1	none
O=c1cc(-c2ccncc2)oc2c(-c3ccccc3O)nccc12	none
O=C(NCCc1ccccc1)c1cc2n(n1)CC(c1ccc(Cl)cc1)OC2 (centres undefined)	none
O=[N+]([O-])c1ccc(N2CCCCC2)nc1	none
CCN(C)C(=O)CCc1c(C)nn(-c2cccc(C)c2)c1Oc1ccc(F)cc1F	KDM5B inh 31.6µM
COc1ccc(CC(=O)Nc2ccc(=O)n3c2[C@@H]2C[C@@H](CN(C(=O)c4ccc(OC)cc4)C2)C3)cc1	none
Cc1ccccc1-c1[nH]nc2ncc(-c3ccsc3)nc12	KDM5B inh 31.6µM
CN(C)C(=O)c1nc(-c2ccc(S(C)(=O)=O)cc2)c2cnccn12	KDM5B inh 28µM
COc1ccc(CNC(=O)CCn2ccn3nc4c(c3c2=O)CCCC4)c(OC)c1	none
COc1ncccc1CN1CCC2(CC1)OC(=O)N(Cc1ccc(O)cc1)C2(C)c1ccccc1 (centres undefined)	none
Cc1cccc(CNC(=O)CC2CCOCC2)c1	none
COc1ccc(Cl)cc1C(=O)N1CCC(COc2ccc3c(cnn3CCC(=O)O)c2)CC1	none
CCOC(=O)C1CCCN(c2ccc(C#N)cn2)C1 (centres undefined)	none
O=C(c1nccc2ccccc12)N1CCC2(CC1)CC(CO)N(C(=O)c1ccccc1)C2 (centres undefined)	none
COc1ccc(C(=O)N2CC3CC(C2)[C@H]2CCCC(=O)N2C3)c(OC)n1 (some centres undefined)	none
CC(C)(C)c1nc(C(=O)NCc2cccnc2)n2ccccc12	KDM5B inh 100µM
CCc1noc(-c2ccn3c(CNC(=O)c4ccc(F)cc4Cl)nnc3c2)n1	none
CC(C)CC(=O)NC1CCN(c2cn[nH]c(=O)c2)CC1	none
Cc1oc(-c2ccccc2)nc1CN1CCNC(=O)C1	none
COc1ccc(Cl)cc1NC(=O)c1sc(-n2nc(C)c(Cc3ccccc3)c2C)nc1C	none
CC(=O)c1cccc(NC(=O)CCn2nc(C)c(S(=O)(=O)N3CCCCC3)c2C)c1	none
Cc1noc(-c2cn(C3CCN(C(=O)c4ccc(F)c(Cl)c4)CC3)nn2)n1	none
OC1CN(Cc2ccccc2)CCN(Cc2cn[nH]c2-c2ccc(Cl)cc2)C1 (centres undefined)	none
CS(=O)(=O)N1CCCC(C(=O)NCCc2cccnc2)CCNC(=O)CC1 (centres undefined)	none
Fc1ccc(-c2nnc3ccc(NC4CCC4)nn23)nc1	none
Cn1ccc2c(C(=O)NCc3cccnc3)nc(-c3ccncc3)cc21	none
CCCOc1c(Cl)cc(C(=O)Nc2nnc(C(C)C)s2)cc1OCC	none
Cc1ccccc1-c1[nH]nc2ncc(-c3ccccc3F)nc12	KDM5B inh 35.5µM
COc1ccc(C(=O)N2C[C@@H]3OCC(=O)N(CC4CCCCC4)[C@@H]3C2)cc1	none
Cc1noc(-c2ccc(OC3CN(C(=O)Cc4ccsc4)C3)cc2)n1	none
Cc1cccnc1-n1c(C)c(C)c2c1ncn1nc(Cc3ccccc3)nc21	none
COc1ccccc1Nc1ncc2c(n1)CN(C(=O)c1cccc(C#N)c1)CCN2	none
COc1ccc(-n2cc(-c3ccc4c(c3)OCO4)n(CC(=O)Nc3cccc(C)c3C)c2=O)c(OC)c1	none
COCc1noc(CCNC(=O)c2cc(-c3ccccc3)on2)n1	none

High-throughput results: PubChem BioAssay, National Center for Advancing Translational Sciences (NCATS)
